PubChem BioAssay (NCATS)
Inconclusive results are not listed. A call without a number means that no potency is given here. The source made the active and inactive calls. Calls follow the shape of the dose curve; as a rule, active = well fitted curve in the direction sought with a large enough effect; inconclusive = small, poorly fitted or top-dose-only effect, or another doubt; inactive = no such curve, though single readings can be large; an effect the other way counts as inactive or inconclusive.

Columns and labels:
[1] = qHTS of pediatric cancer cell lines to identify multiple opportunities for drug repurposing: Confirmatory screen for LAN-5 cells (AID 1347113); also: nearly all actives have a fitted effect of over 65% in size
Method in brief: (§1)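 Cells (500-1,000/well) rested 5 h, then received compounds for 48 h; metabolically active cells were measured by CellTiter-Glo luminescence. Final concentrations spanned up to 46 µM (MIPE, 11-point) or 0.59 nM-46 µM (NPC, 8-point) in primary screens, 11-point in follow-ups.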

[2] = qHTS of pediatric cancer cell lines to identify multiple opportunities for drug repurposing: Confirmatory screen for DAOY cells (AID 1347114); also: nearly all actives have a fitted effect of over 65% in size
Method in brief: (§2)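 Viability measured as metabolically active cells via CellTiter-Glo luminescence following 48 hours of compound exposure, 11-point dilutions in confirmatory testing. 500-1,000 cells/well plated 5 hours before dosing; controls were DMSO and 2.3 µM bortezomib.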

[3] = qHTS of pediatric cancer cell lines to identify multiple opportunities for drug repurposing: Confirmatory screen for NB-EBc1 cells (AID 1347115);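 also: cells exposed to compound for 48 h before the viability read; nearly all actives have a fitted effect of over 45% in size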
Method in brief: as §1

[4] = qHTS of pediatric cancer cell lines to identify multiple opportunities for drug repurposing: Confirmatory screen for SJ-GBM2 cells (AID 1347116); also: nearly all actives have a fitted effect of over 60% in size
Method in brief: as §2

[5] = qHTS of pediatric cancer cell lines to identify multiple opportunities for drug repurposing: Confirmatory screen for BT-37 cells (AID 1347117); also: nearly all actives have a fitted effect of over 55% in size
Method in brief: as §1

[6] = qHTS of pediatric cancer cell lines to identify multiple opportunities for drug repurposing: Confirmatory screen for control Hh wild type fibroblast cells (AID 1347121); also: nearly all actives have a fitted effect of over 70% in size
Method in brief: as §1

[7] = qHTS of pediatric cancer cell lines to identify multiple opportunities for drug repurposing: Confirmatory screen for U-2 OS cells (AID 1347122); also: nearly all actives have a fitted effect of over 65% in size
Method in brief: as §1

[8] = qHTS of pediatric cancer cell lines to identify multiple opportunities for drug repurposing: Confirmatory screen for RD cells (AID 1347124);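 also: cells exposed to compound for 48 h before viability readout; nearly all actives have a fitted effect of over 65% in size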
Method in brief: as §1

[9] = qHTS of pediatric cancer cell lines to identify multiple opportunities for drug repurposing: Confirmatory screen for Rh30 cells (AID 1347126); also: nearly all actives have a fitted effect of over 55% in size; also: potency is read from the fitted curve at half-maximal effect
Method in brief: as §1

[10] = qHTS of pediatric cancer cell lines to identify multiple opportunities for drug repurposing: Confirmatory screen for Saos-2 cells (AID 1347127); also: nearly all actives have a fitted effect of over 60% in size
Method in brief: as §1

[11] = qHTS of pediatric cancer cell lines to identify multiple opportunities for drug repurposing: Confirmatory screen for OHS-50 cells (AID 1347128);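 also: compound exposure lasted 48 h at 37 degrees C; nearly all actives have a fitted effect of over 55% in size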
Method in brief: as §1

[12] = qHTS of pediatric cancer cell lines to identify multiple opportunities for drug repurposing: Confirmatory screen for SK-N-SH cells (AID 1347129);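 also: cells exposed to compound for 48 h before viability read; nearly all actives have a fitted effect of over 60% in size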
Method in brief: as §1

[13] = tested on: Zika virus NS2B-NS3 protease; experiment: Primary screen GU AMC qHTS for Zika virus inhibitors (AID 1347154); also: nearly all actives have a fitted effect of over 70% in size; also: potency is read from the fitted curve at half-maximal effect
Method in brief: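 Fluorogenic AMC-substrate cleavage by noncovalent NS2B-NS3 protease complex (25 nM, pH 8.0 Tris buffer with Tween 20) followed for 15 minutes at room temperature (~20% conversion). Percent inhibition from ex340/em450 signal change, fitted by 4-parameter Hill equation.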

[14] = qHTS of pediatric cancer cell lines to identify multiple opportunities for drug repurposing: Confirmatory screen for TC32 cells (AID 1347118); also: potency is read from the fitted curve at half-maximal effect
Method in brief: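 TC32 cells, 500-1,000/well in growth medium, compound-treated 48 h at 37 °C; viability from CellTiter-Glo luminescence. Primary screen: MIPE 11-point (0.78 nM–46 µM final), NPC 8-point (0.59 nM–46 µM final); confirmatory at 11-point dilutions.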

[15] = qHTS of pediatric cancer cell lines to identify multiple opportunities for drug repurposing: Confirmatory screen for Rh41 cells (AID 1347123);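 also: 48 h compound exposure; nearly all actives have a fitted effect of over 60% in size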
Method in brief: as §1

[16] = target: Furin (Homo sapiens) (UniProt P09958); experiment: Furin counterscreen qHTS for Zika virus inhibitors (AID 1347149); also: nearly all actives have a fitted effect of over 70% in size; also: potency is read from the fitted curve at half-maximal effect
Method in brief: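 Counterscreen measures cleavage of 2 microM BOC-RVRR-AMC, below its ~15 microM Km, by 5 nM full-length human furin at pH 7.0 after a 15-min compound preincubation. Inhibition derives from the 15-min fluorescence increase at 37C.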

[17] = tested on: Zika virus NS2B-NS3 protease (linked construct); experiment: Confirmatory screen NINDS AMC qHTS for Zika virus inhibitors (AID 1347152); also: nearly all actives have a fitted effect of over 70% in size; also: potency is read from the fitted curve at half-maximal effect
Method in brief: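 Concentration-response confirmation used the NINDS linked protease (NS2B hydrophilic domain joined to NS3 protease domain), 1 nM, with a 15-min compound preincubation. Substrate, Nle-KRR-AMC at 10 microM, was read by UV fluorescence before and after 15 min.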

[18] = tested on: Zika virus NS2B-NS3 protease (unlinked complex); experiment: Confirmatory screen GU AMC qHTS for Zika virus inhibitors (AID 1347153); also: nearly all actives have a fitted effect of over 70% in size
Method in brief: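 Unlinked NS2B-NS3 complex (25 nM) in 10 mM Tris-HCl pH 8.0, 0.01% Tween 20 preincubated 15 min with compound, then 10 microM Bz-Nle-KRR-AMC (Km 18.3 µM). Fluorescence change over 15 min, normalized, Hill-fitted.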

[19] = tested on: Zika virus NS2B-NS3 protease (unlinked); experiment: Optimization of GU AMC qHTS for Zika virus inhibitors: Unlinked NS2B-NS3 protease assay (AID 1347151); also: series mostly up to about 52 µM; nearly all actives have a fitted effect of over 80% in size
Method in brief: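 In this qHTS, compounds acted on 25 nM unlinked Zika NS2B–NS3 in pH 8.0 Tris/Tween buffer. Cleavage of an AMC peptide ran 15 min at room temperature, to about 20% conversion.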

[20] = target: N-terminal Xaa-Pro-Lys N-methyltransferase 1 (Homo sapiens) (UniProt Q9BV86); experiment: qHTS Assay for Inhibitors of N-terminal methyltransferase 1 (NTMT1): LOPAC validation of the NTMT1 SAHH-coupled ThioGlo3 Assay (AID 1347143)
Method in brief: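 NTMT1 125nM + cpds (various conc.), 1 min RT; add SAM 100uM/SAHH 10uM/ThioGlo3 15uM (addition mix). SAHH-coupled thiol detection, Ex340/Em450, t0 and 30 min RT; signal normalized to background. LOPAC 1280-cpd pilot.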

N-terminal Xaa-Pro-Lys N-methyltransferase 1 (Homo sapiens), sequence (Q9BV86 whole entry, looked up): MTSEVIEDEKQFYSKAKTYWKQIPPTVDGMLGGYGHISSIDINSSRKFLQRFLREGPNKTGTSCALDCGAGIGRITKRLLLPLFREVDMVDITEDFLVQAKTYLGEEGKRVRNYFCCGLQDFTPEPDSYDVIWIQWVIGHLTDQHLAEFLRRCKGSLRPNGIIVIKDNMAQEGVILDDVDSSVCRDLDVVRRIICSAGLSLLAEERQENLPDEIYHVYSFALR
Furin (Homo sapiens), sequence (P09958 whole entry, looked up): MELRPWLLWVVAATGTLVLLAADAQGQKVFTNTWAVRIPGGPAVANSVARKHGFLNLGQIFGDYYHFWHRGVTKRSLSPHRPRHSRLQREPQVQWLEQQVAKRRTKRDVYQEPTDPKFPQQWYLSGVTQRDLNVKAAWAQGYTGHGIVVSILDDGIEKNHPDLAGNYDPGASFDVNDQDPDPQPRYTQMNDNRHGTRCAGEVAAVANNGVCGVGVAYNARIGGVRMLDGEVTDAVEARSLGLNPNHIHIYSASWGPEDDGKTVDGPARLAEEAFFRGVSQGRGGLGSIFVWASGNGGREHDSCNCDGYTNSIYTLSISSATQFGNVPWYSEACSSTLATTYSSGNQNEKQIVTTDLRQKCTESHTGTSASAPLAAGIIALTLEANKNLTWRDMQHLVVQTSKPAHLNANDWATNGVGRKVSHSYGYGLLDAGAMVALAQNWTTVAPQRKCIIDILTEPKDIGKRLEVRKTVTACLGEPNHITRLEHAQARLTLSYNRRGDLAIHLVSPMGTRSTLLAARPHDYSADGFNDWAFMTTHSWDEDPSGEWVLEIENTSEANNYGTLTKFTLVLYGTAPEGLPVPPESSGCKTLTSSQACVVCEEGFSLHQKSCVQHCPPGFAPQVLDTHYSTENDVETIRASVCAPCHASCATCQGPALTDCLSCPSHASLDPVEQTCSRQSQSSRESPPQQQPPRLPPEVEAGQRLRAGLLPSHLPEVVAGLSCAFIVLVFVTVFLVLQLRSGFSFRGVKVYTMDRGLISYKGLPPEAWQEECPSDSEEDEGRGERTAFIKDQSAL

Structure (SMILES): CCC(=O)OC1CCC2C3CCC4=CC(=O)CC[C@@]4(C)C3CC[C@]12C (some centres undefined)
- Potency [1]: inactive
- Potency [2]: inactive
- Potency [3]: inactive
- Potency [4]: inactive
- Potency [5]: inactive
- Potency [6]: inactive
- Potency [7]: inactive
- Potency [8]: inactive
- Potency [9]: inactive
- Potency [10]: inactive
- Potency [11]: inactive
- Potency [12]: inactive
- Potency [13]: inactive

Structure (SMILES): CS(=O)(=O)c1ccc(C(=O)C2C(=O)CCCC2=O)c([N+](=O)[O-])c1
- Potency [1]: inactive
- Potency [2]: inactive
- Potency [3]: inactive
- Potency [4]: inactive
- Potency [5]: inactive
- Potency [14]: inactive
- Potency [6]: inactive
- Potency [7]: inactive
- Potency [15]: inactive
- Potency [8]: inactive
- Potency [9]: inactive
- Potency [10]: inactive
- Potency [11]: inactive
- Potency [12]: inactive

Structure (SMILES): COC1=CC(C)=C[C@@H](C)[C@@H](O)[C@@H](C)CC(C)=CC=C[C@H](OC)[C@H]([C@@H](C)[C@@H](O)[C@H](C)[C@@]2(O)C[C@@H](O)[C@H](C)[C@@H](C(C)C)O2)OC1=O
- Potency [2]: inactive
- Potency [6]: inactive
- Potency [7]: inactive
- Potency [15]: inactive
- Potency [9]: 10.4 µM (active)
- Potency [12]: inactive
- Potency [13]: inactive

Structure (SMILES): O=C(O)COc1nc(Cl)c(Cl)cc1Cl
- Potency [1]: inactive
- Potency [2]: inactive
- Potency [3]: inactive
- Potency [5]: inactive
- Potency [6]: inactive
- Potency [7]: inactive
- Potency [15]: inactive
- Potency [8]: inactive
- Potency [9]: inactive
- Potency [11]: inactive
- Potency [12]: inactive
- Potency [13]: inactive

Structure (SMILES): Cc1ccccc1-n1c(Cn2cnc3c(N)ncnc32)nc2cccc(C)c2c1=O
- Potency [14]: inactive
- Potency [8]: inactive
- Potency [9]: inactive

Structure (SMILES): COc1ccc2c(c1)CN(C)CC2c1ccc(Cl)c(Cl)c1 (centres undefined)
- Potency [14]: 6.57 µM (active)

Structure (SMILES): O=C1C(I)=CC(=C(c2cc(I)c(O)c(I)c2)c2ccccc2C(=O)O)C=C1I
- Potency [8]: inactive
- Potency [16]: 18.7 µM (active)

Structure (SMILES): C=CCN1CC[C@]23CCCCC2[C@H]1Cc1ccc(O)cc13 (some centres undefined)
- Potency [16]: inactive

Structure (SMILES): CC(C)Oc1cccnc1N(C)C1CCN(Cc2ccccc2)CC1
- Potency [17]: inactive
- outcome [18]: inactive

Structure (SMILES): COC1=C[C@@H]2[C@@H]3Cc4ccc(OC)c(O)c4[C@]2(CCN3C)CC1=O
- Potency [13]: inactive

Structure (SMILES): C[C@](O)(COc1ccc(C#N)cc1)C(=O)Nc1ccc(C#N)c(C(F)(F)F)c1
- Potency [13]: inactive

Structure (SMILES): c1ccc(CCCN2CCN(CCOC(c3ccccc3)c3ccccc3)CC2)cc1
- Potency [19]: inactive
- Potency [13]: inactive

Structure (SMILES): Clc1cnc(Oc2ccc(Oc3ncc(Cl)cc3Cl)cc2)c(Cl)c1
- Potency [20]: inactive
- Potency [19]: inactive
- Potency [13]: inactive

Structure (SMILES): O=C1C=CC[C@@H]2[C@H]3CCCN4CCC[C@@H](CN12)[C@@H]34
- Potency [13]: inactive

Structure (SMILES): S=C(NC1CCCCC1)N1CCC(c2cnc[nH]2)CC1
- Potency [20]: inactive
- Potency [19]: inactive
- Potency [13]: inactive

Structure (SMILES): CC(Cc1ccc(O)cc1)NCC(O)c1cc(O)cc(O)c1 (centres undefined)
- Potency [19]: inactive

Structure (SMILES): Oc1ccc2c3c1O[C@H]1c4[nH]c5c(c4C[C@@]4(O)[C@@H](C2)N(CC2CC2)CC[C@]314)C[C@@]1(O)[C@H]2Cc3ccc(O)c4c3[C@@]1(CCN2CC1CC1)[C@H]5O4
- Potency [19]: inactive

Structure (SMILES): O=C(Cc1ccc(Cl)c(Cl)c1)N1CCCCC1CN1CCCC1 (centres undefined)
- Potency [20]: inactive
- Potency [19]: inactive
- Potency [13]: inactive

Structure (SMILES): C[N+](C)(C)CC(=O)O
- Potency [19]: inactive

Structure (SMILES): CNCCc1c[nH]c2ccc(O)cc12
- Potency [19]: inactive

Structure (SMILES): CCOC(=O)Nc1ccc(NCc2ccc(F)cc2)cc1N
- Potency [13]: inactive

Structure (SMILES): CCCN1CCO[C@@H]2c3cc(O)ccc3OC[C@H]21
- Potency [19]: inactive
- Potency [13]: inactive

Structure (SMILES): NC(=NCCC[C@H](N)C(=O)O)N[N+](=O)[O-]
- Potency [20]: inactive
- Potency [19]: inactive
- Potency [13]: inactive

Structure (SMILES): CC(C)[C@H]1C(=O)N[C@H](CO)Cc2c[nH]c3cccc(c23)N1C
- Potency [13]: inactive

Structure (SMILES): CN[C@@H]1Cc2cccc3[nH]c(=O)n(c23)C1
- Potency [13]: inactive

Structure (SMILES): CC(=O)N(C)c1cccc(-c2ccnc3c(C(=O)c4cccs4)cnn23)c1
- Potency [16]: 24.1 µM (active)
- Potency [17]: 24.1 µM (active)
- Potency [13]: 21.5 µM (active)

Structure (SMILES): O=C(O)Cc1cnc[nH]1
- Potency [20]: inactive
- Potency [19]: inactive
- Potency [13]: inactive

Structure (SMILES): NCCc1c[nH]c2ccc(O)cc12
- Potency [19]: inactive

Structure (SMILES): CNCCc1ccc(O)c(O)c1
- Potency [19]: inactive

Structure (SMILES): O=S(=O)(CC1CS1)c1ccc(Oc2ccccc2)cc1 (centres undefined)
- Potency [13]: inactive

Structure (SMILES): NC(CCP(=O)(O)O)C(=O)O (centres undefined)
- Potency [20]: inactive
- Potency [19]: inactive
- Potency [13]: inactive

Structure (SMILES): CCCN(CCC)C1CCc2ccc(O)cc2C1 (centres undefined)
- Potency [20]: inactive
- Potency [19]: inactive
- Potency [13]: inactive

Structure (SMILES): CN[C@@H]1C[C@@H](c2ccc(Cl)c(Cl)c2)c2ccccc21
- Potency [19]: inactive

Structure (SMILES): O=C(O)c1cc(Oc2ccc(C(F)(F)F)cc2Cl)ccc1[N+](=O)[O-]
- Potency [16]: inactive

Structure (SMILES): CC(C)N(CCNC(=O)CN1CCCC1=O)C(C)C
- Potency [13]: inactive

Structure (SMILES): O=C(O)COc1ccccc1
- Potency [13]: inactive

Structure (SMILES): NCCc1c[nH]c2ccccc12
- Potency [20]: inactive
- Potency [19]: inactive
- Potency [13]: inactive

Structure (SMILES): Nc1c(Cl)c(Cl)c(Cl)c(Cl)c1Cl
- Potency [16]: inactive
- Potency [13]: inactive

Structure (SMILES): CCNC(=O)CC1N=C(c2ccc(Cl)cc2)c2cc(OC)ccc2-n2c(C)nnc21 (centres undefined)
- Potency [13]: inactive

Structure (SMILES): C/C=C(/C)C(=O)O[C@H]1C(C)=C2[C@H]([C@@H]1OC(=O)CCCCCCC)[C@@](C)(OC(C)=O)C[C@H](OC(=O)CCC)[C@@]1(O)[C@H]2OC(=O)[C@@]1(C)O
- Potency [20]: inactive
- Potency [13]: inactive

Structure (SMILES): NC1CC1c1ccccc1 (centres undefined)
- Potency [20]: inactive
- Potency [19]: inactive
- Potency [13]: inactive

Structure (SMILES): COCCOCCO
- Potency [13]: inactive

Structure (SMILES): C#C[C@]1(O)C=C[C@@H]2[C@@H]3CCC4=CC(=O)CC[C@@H]4[C@H]3CC[C@@]21CC
- Potency [13]: inactive

Structure (SMILES): CC(=O)O[C@@]12CO[C@H]1C[C@H](O)[C@@]1(C)C(=O)[C@H](O)C3=C(C)[C@@H](O)C[C@@](O)([C@@H](OC(=O)c4ccccc4)[C@@H]21)C3(C)C
- Potency [13]: inactive

Structure (SMILES): O=C1CCC[C@@H]2[C@H]3CCCN4CCC[C@@H](CN12)[C@@H]34
- Potency [13]: inactive

Structure (SMILES): O=C(O)CNC(=O)c1c(O)c2ccccc2n(Cc2ccccc2)c1=O
- Potency [13]: inactive

Structure (SMILES): COC(=O)[C@@H](N)CCCN=C(N)N[N+](=O)[O-]
- Potency [20]: inactive
- Potency [19]: inactive
- Potency [13]: inactive
